From PubChem
The list is not random: actives were taken first. Their share in the collection is about 5.4%.
ALOX15B inhib: 15-hLO-2 (ALOX15B) enzyme inhibition; O15296; purified 15hLO-2, xylenol orange hydroperoxide absorbance; Potency, µM (top dose mostly 57.1 µM), for inactives: top-dose activity change, negative = inhibition, actives largely listed as inhibitors; 0.56% of 110,000 active; AID 881; note: potency is the fitted concentration of half-maximal effect; nearly all actives have a fitted effect of over 60% in size
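Purified human 15hLO-2 (50 nM) preincubated 15 min with compound, then 45 uM arachidonic acid for 90 min at RT in 25 mM Hepes pH 7.5, 0.01% Triton X-100. Hydroperoxide detected by Fe-xylenol orange; 573/405 nm absorbance ratio.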
HPGD block: inhibitors of human 15-hydroxyprostaglandin dehydrogenase (HPGD). P15428. purified HPGD, NADH fluorescence kinetic, PGE2 substrate. Potency, µM, inactives show at the top dose activity change, negative = inhibition, most hits filed as inhibitors. 4.3% of 150,000 active; active = well fitted inhibition curve with a large enough effect, not every such curve was filed as active; inconclusive = small, poorly fitted or top-dose-only effect, or another doubt; inactive = no such curve, though single readings can be large or run the other way; note: potency is the fitted concentration of half-maximal effect
Target sequence (P15428 whole entry, looked up): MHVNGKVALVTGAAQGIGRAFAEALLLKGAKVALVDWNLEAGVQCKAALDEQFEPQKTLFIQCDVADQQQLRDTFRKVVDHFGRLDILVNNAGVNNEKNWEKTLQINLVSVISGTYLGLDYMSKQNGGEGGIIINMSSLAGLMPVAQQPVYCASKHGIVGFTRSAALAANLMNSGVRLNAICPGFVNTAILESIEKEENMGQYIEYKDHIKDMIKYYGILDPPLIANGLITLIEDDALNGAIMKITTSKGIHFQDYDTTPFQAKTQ
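20 nM HPGD preincubated 15 min at room temperature with compound in 50 mM Tris-HCl pH 8, 0.01% Tween 20. Started with 1 mM NAD+ and 30 uM prostaglandin E2; NADH fluorescence (360/450 nm) read 5 times over 30-s intervals, last minus first.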
IMPase Li inh: cell-permeable IMPase inhibitors with lithium potentiation; 0.35% of 210,000 active; CHO-M1 cells, IP1 TR-FRET (IP-One), carbachol + lithium; Potency, µM (series often up to 59.4 µM), inactives show at the highest dose activity, negative = IMPase inhibition, usual class: inhibitors; AID 1457;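 note: IP1 builds up when IMPase is blocked and the TR-FRET signal falls; potency is the fitted concentration of half-maximal effect; plate controls were basal vehicle for no effect and high inhibitor control for full effect; nearly all actives have a fitted effect of over 50% in size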
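Test compounds were applied to CHO-M1 cells previously cultured for 16–30 h at 2000 per well. A small lithium amount accompanied them; after 30 min at 37C, IP1 was quantified by TR-FRET.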
PNC inhibitor: blocks assembly of the perinucleolar compartment; PC3M PTB-GFP, PNC prevalence imaging, 16 h; hits give low values; 3.1% of 140,000 active; activity change (PNC), negative = inhibition, % at 10 µM;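 active = readout at or below -70, meaning at least 70% loss of cells showing the perinucleolar compartment, a nuclear body marking cancer cells; inconclusive = readout between -30 and a set limit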;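 note: plate controls were DMSO wells for no effect and camptothecin positive control wells for full effect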
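Compounds are pinned in duplicate onto adhered PC3M cells stably expressing GFP-tagged PTB and incubated 16 h at 37 C. Cells are then fixed, nuclei stained with Hoechst, and PNC-positive cells counted.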
IMPase cell inh: membrane-permeable compound that blocks inositol monophosphatase; CHO-M1 cells, IP1 accumulation, HTRF TR-FRET ratio; inhibition (IP1 accumulation), % at 46.1 µM; 120,000 tested, under 10 active; AID 901; active = well fitted curve in the direction sought with a large enough effect in the signal ratio, not every such curve was filed as active; inconclusive = small, poorly fitted or top-dose-only effect, or a change in a side signal; inactive = no such curve, though single readings can be large or run the other way; the % refers to the signal ratio;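 note: cells stimulated with carbachol in lithium chloride buffer; plate controls were DMSO basal wells for no effect and reference inhibitor wells for full effect; higher means more IMPase inhibition seen as more IP1 and lower FRET ratio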
Target sequence (P97697 whole entry, looked up): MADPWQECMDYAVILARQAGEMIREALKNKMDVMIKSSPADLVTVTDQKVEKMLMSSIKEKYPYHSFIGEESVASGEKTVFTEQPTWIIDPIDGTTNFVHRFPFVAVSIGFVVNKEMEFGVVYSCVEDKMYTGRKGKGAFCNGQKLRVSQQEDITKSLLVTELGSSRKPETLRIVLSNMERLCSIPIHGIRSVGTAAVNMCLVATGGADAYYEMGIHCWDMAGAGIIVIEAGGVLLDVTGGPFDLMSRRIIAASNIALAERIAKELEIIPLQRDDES
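CHO-M1 cells (CHO stably expressing M1 receptor), compound up to 46 uM final, stimulated with carbachol (50 uM as added) in buffer with 50mM LiCl, pH 7.4, 30 min at 37C. Cytosolic IP1 read by TR-FRET; AC50 from Hill fits.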
12-hLO inh: inhibitors of human 12-lipoxygenase (ALOX12). P18054. Potency, µM (top dose mostly 57.1 µM), for the others: at the highest dose activity change, negative = inhibition, usual class: inhibitors. 0.12% of 150,000 active. purified 12-hLO, xylenol orange hydroperoxide absorbance; note: potency is the fitted concentration of half-maximal effect; nearly all actives have a fitted effect of over 55% in size
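150 nM 12hLO, 25 mM Hepes pH 7.0 + 0.01% Triton X-100; cpd preinc 15 min RT; 40 uM arachidonic acid, 30 min RT; Fe-XO 30 min; A573/A405 ratio as read-out.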
* hit, by the source's call; ? = inconclusive; / = no result shown; [ ] = dose if it differs, or a comment. Unless noted, calls come from the whole dose curve; as a rule, active = well fitted curve in the direction sought with a large enough effect; inconclusive = small, poorly fitted or top-dose-only effect, or another doubt; inactive = no such curve, though single readings can be large; an effect the other way counts as inactive or inconclusive. Unless noted, % is set by controls: 0 for no effect and ±100 for the full control effect.

SMILES	ALOX15B inhib	HPGD block	IMPase Li inh	PNC inhibitor	IMPase cell inh	12-hLO inh
CCOc1cc(/C=N/NC(=O)c2nn(C)cc2Br)ccc1OCc1ccccc1Cl	/	-29%	2%	-112*	/	-2%
CCc1ccc(NC(=O)c2cc(C)on2)cc1	-1%	-7%	-14%[38.3 µM]	-22	-2	-2%
COc1cccc(-c2nc(CS(=O)(=O)CC(=O)Nc3cc(C)ccc3C)c(C)o2)c1	/	-13%	5%	-119*	-5	2%
COc1ccc(CC(=O)Nc2sc3c(c2C(=O)Nc2cccc(C)c2)CCCCC3)cc1	/	/	/	/	-9	/
COc1ccc(OCCSc2nc3nc(C)cc(C)n3n2)cc1	/	/	3%	/	/	/
C/C(=N\NC(=O)c1ccoc1C)c1cccnc1	/	-7%	0%	-89*	-16	-4%
COc1ccc(-c2nc(-c3ccccc3)oc2Nc2c(C)cccc2C)cc1	/	-8%	14%	/	/	-2%
O=C(COc1cc(=O)n2c(n1)SCCC2)c1ccccc1	-5%	16µM*	-12%[38.3 µM]	-4	6	-2%
COc1cccc(/C=N/Nc2nccnc2Cl)c1O	/	/	13%	/	/	/
Cc1ccc(NC(=O)COC(=O)C2CC2)c(Br)c1	/	18µM*	-6%	-20	/	0%
C[C@H]1CC2[C@@H]3CCC4=CC(=O)C=C[C@]4(C)[C@@]3(F)[C@@H](O)C[C@]2(C)[C@@]1(O)C(=O)CO (some centres undefined)	/	-10%	-2%	/	/	/
O=C(ON=C1CCN(S(=O)(=O)c2ccccc2)CC1)c1cccc(Cl)c1	/	-11%	3%	-100*	6	1%
COc1ccc(-n2c(SCC(N)=O)nnc2-c2ccc(NS(=O)(=O)c3ccc(C)cc3)cc2)cc1	-5%	22µM*	14%[38.3 µM]	-17	-7	-16%
NC(Cc1cc(I)c(Oc2cc(I)c(O)c(I)c2)c(I)c1)C(=O)O (centres undefined)	-2%	-17%	7%	/	/	-14%
O=S(=O)(/N=C(/Nc1ccc(F)cc1F)c1ccccc1)c1ccc(Br)cc1	/	-8%	-5%	-99*	-4	8%
CC(C)(C)C1CCc2c(sc(NC(=O)c3ccccc3F)c2C(=O)NCc2ccco2)C1 (centres undefined)	/	/	/	/	0	/
Cn1nnnc1SC1CC(=O)N(c2ccccc2)C1=O (centres undefined)	/	/	4%	/	/	/
Cc1ccc(OCCOc2ccc(Cl)cc2Cl)c([N+](=O)[O-])n1	/	32µM*	14%	71	/	1%
CCc1ccc(S(=O)(=O)Nc2ccc(O)c(C(=O)O)c2)cc1	/	-9%	/	/	/	-7%
Cc1cccc(CSCCNC(=O)CCSc2ccccc2)c1	/	28µM*	2%	-24	/	-6%
COc1ccc(/C=N/O)cc1COc1ccc(NC(C)=O)cc1	/	25µM*	1%	18	?	16%
Cc1ccc(OCC(O)Cn2c(N3CCOCC3)nc3c2c(=O)[nH]c(=O)n3C)cc1 (centres undefined)	-6%	/	/	-94*	5	-1%
COCCn1c(SCC(=O)Nc2ccc(NC(=O)c3ccco3)c(OC)c2)nc2ccccc2c1=O	-18%	?	5%[38.3 µM]	14	-2	-2%
Cn1cc([N+](=O)[O-])c(C(=O)Nc2ccc(C3CCCCC3)cc2)n1	/	/	20%	/	/	/
O=c1cc(-c2cccc(F)c2)[nH]c2cc(F)ccc12	7%[0.0915 µM]	-9%	7%	/	/	-2%[0.00818 µM]
Cc1nc(N2CCN(C(=O)c3ccco3)CC2)c2c3c(sc2n1)CC(C)CC3 (centres undefined)	/	/	26%	/	/	/
Cc1ccsc1/C=N/n1c(-c2ccccn2)n[nH]c1=S	/	28µM*	3%	?	/	-28%
O=C(CSc1ncn[nH]1)c1cccc([N+](=O)[O-])c1	/	?	0%	10	/	0%
Cc1nc2cnc(Oc3cccc(Cl)c3)nc2n(Cc2ccc(F)cc2)c1=O	-14%	/	17%	/	/	/
